By Kd is commonly meant the free concentration of one partner at which half of the binding sites on the other are occupied at equilibrium, for simple one-to-one binding. Low readings indicate tighter binding, high ones weaker binding.

The target in the assay is T1, Fkh (Drosophila melanogaster, UniProt P14734 209-300).
T1 sequence: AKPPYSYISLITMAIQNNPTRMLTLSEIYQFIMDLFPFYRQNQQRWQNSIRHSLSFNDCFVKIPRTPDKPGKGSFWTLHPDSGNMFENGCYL
The experiment in a line: FP; 33 mM phosphate pH 7.0, 90 mM NaCl, 0.01% Tween 20, 0.1 mM DTT, 0.5% agarose; room temperature. The note with it: tags: N-GST (pGEX-6P-1, kept); dsDNA, one strand shown.
With AGTTAAATAATGA, the binding signal is 2.19 Kd / Kd of best base at the position. Turning to AGTTAATTATTGA, the binding signal is 6.31 Kd / Kd of best base at the position. Consider AATTAAATATTGA, for which the binding signal is 2.06 Kd / Kd of best base at the position. The same measure, in the same setting: for AGTTTAATATTGA the value was 32.1 Kd / Kd of best base at the position.

With AGTTAAATATGGA, the binding signal was 3.07 Kd / Kd of best base at the position.

AGTTAAATATTCA: the binding signal was 2.02 Kd / Kd of best base at the position. For the sequence AGTTAAATATTGA, the Kd was about 17 nM. Take AGTTAAAGATTGA: the binding signal is 14.9 Kd / Kd of best base at the position. As to TGTTAAATATTGA, the binding signal was 1.33 Kd / Kd of best base at the position. The same measure, in the same setting: under AGTTGAATATTGA stands 59.1 Kd / Kd of best base at the position; under AGTTAAACATTGA, 29.1 Kd / Kd of best base at the position. On the same count and under the same terms, for AGTTAAGTATTGA the value was 37.9 Kd / Kd of best base at the position; for AGCTAAATATTGA, 3.26 Kd / Kd of best base at the position; for AGTGAAATATTGA, 6.68 Kd / Kd of best base at the position. The same measure, in the same setting: for GGTTAAATATTGA the value was 6.61 Kd / Kd of best base at the position; for AGGTAAATATTGA, 1.27 Kd / Kd of best base at the position. As to AGTTCAATATTGA, the binding signal is 2.55 Kd / Kd of best base at the position. On to AGTTAAATCTTGA, for which the binding signal was 14.3 Kd / Kd of best base at the position. Same read-out and setting: under CGTTAAATATTGA stands 8.05 Kd / Kd of best base at the position; under AGTAAAATATTGA, 4.77 Kd / Kd of best base at the position. Same read-out and setting: for AGTTAAATATCGA the value was 6.39 Kd / Kd of best base at the position. As to ATTTAAATATTGA, the binding signal was 1.06 Kd / Kd of best base at the position. In the case of AGTCAAATATTGA, the binding signal was 3.44 Kd / Kd of best base at the position. As for AGTTAGATATTGA, the binding signal was 60.9 Kd / Kd of best base at the position.

As for AGTTAAATATTAA, the binding signal is 1.49 Kd / Kd of best base at the position.

On to AGTTACATATTGA, for which the binding signal is 4.6 Kd / Kd of best base at the position.

Take AGTTAACTATTGA: the binding signal was 10.2 Kd / Kd of best base at the position.

AGTTAAAAATTGA: the binding signal is 18.5 Kd / Kd of best base at the position. Same read-out and setting: for AGTTATATATTGA the value was 18.4 Kd / Kd of best base at the position. In the case of AGTTAAATATTGT, the binding signal is 1.97 Kd / Kd of best base at the position. The same measure, in the same setting: under ACTTAAATATTGA stands 7.14 Kd / Kd of best base at the position; under AGTTAAATATAGA, 1.73 Kd / Kd of best base at the position; under AGTTAAATTTTGA, 7.9 Kd / Kd of best base at the position. As to AGTTAAATATTGG, the binding signal is 1.17 Kd / Kd of best base at the position. For AGATAAATATTGA, the binding signal was 1.16 Kd / Kd of best base at the position.

With AGTTAAATATTTA, the binding signal is 1.68 Kd / Kd of best base at the position. Consider AGTTAAATATTGC, for which the binding signal was 2.76 Kd / Kd of best base at the position. As for AGTTAAATGTTGA, the binding signal is 102 Kd / Kd of best base at the position. Still for that read-out and setting: under AGTTAAATACTGA stands 27.4 Kd / Kd of best base at the position. Turning to AGTTAAATAGTGA, the binding signal was 2.35 Kd / Kd of best base at the position.

The values are drawn from publication PMC5913336, “True equilibrium measurement of transcription factor-DNA binding affinities using automated polarization microscopy”.
